Measurements reported in the supplement of paper PMC8371130.
Where a name gives a salt, the structure may show the parent alone.

Tested on: HL-1
Assay: relative cell viability (CellTiter-Glo) vs DMSO control (% of DMSO control); higher = more viable cells
Outline: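 One day after HL-1 mouse atrial cardiomyocytes were plated (1000 cells per well, 384-well plates) with compounds at 40, 200, 1000 or 5000 nM in 0.01% DMSO, they were transferred to a hypoxic workstation at 1% O2. After 48 h there, the cells were reoxygenated for 24 h in a normal incubator, and comparison cells stayed in normoxia throughout the same time. Cell viability was quantified with CellTiter-Glo luminescence and normalised to vehicle-treated control cells.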

[1] = oxygen condition: hypoxia 48 h (1% O2) + reoxygenation 24 h, 40 nM
[2] = oxygen condition: hypoxia 48 h (1% O2) + reoxygenation 24 h, 200 nM
[3] = oxygen condition: hypoxia 48 h (1% O2) + reoxygenation 24 h, 1000 nM
[4] = oxygen condition: hypoxia 48 h (1% O2) + reoxygenation 24 h, 5000 nM
[5] = oxygen condition: normoxia 72 h, 40 nM
[6] = oxygen condition: normoxia 72 h, 200 nM
[7] = oxygen condition: normoxia 72 h, 1000 nM
[8] = oxygen condition: normoxia 72 h, 5000 nM

| SMILES | relative cell viability [1] | relative cell viability [2] | relative cell viability [3] | relative cell viability [4] | relative cell viability [5] | relative cell viability [6] | relative cell viability [7] | relative cell viability [8] |
| --- | --- | --- | --- | --- | --- | --- | --- | --- |
| COc1cccc2c1C(=O)c1c(O)c3c(c(O)c1C2=O)C[C@@](O)(C(C)=O)C[C@@H]3O[C@H]1C[C@H](N)[C@H](O)[C@H](C)O1 [Daunorubicin HCl] | 56.7 | 30.5 | 17.2 | 2.34 | 62.6 | 29.6 | 10.3 | 2.68 |
| C=C[C@H]1CN2CC[C@H]1C[C@H]2[C@H](O)c1ccnc2ccc(OC)cc12 [Quinine hydrochloride dihydrate] | 103 | 104 | 102 | 104 | 102 | 101 | 103 | 111 |
| CNNCc1ccc(C(=O)NC(C)C)cc1 [Procarbazine HCl] | 109 | 101 | 96.6 | 108 | 97.6 | 101 | 97.9 | 113 |
| COc1ccc(CC(C)NCC(O)c2ccc(O)c(NC=O)c2)cc1 (stereo not given) [Formoterol hemifumarate] | 100 | 98.7 | 102 | 111 | 104 | 106 | 98.9 | 106 |
| CCCC1O[C@@H]2C[C@H]3[C@@H]4CCC5=CC(=O)C=C[C@]5(C)[C@H]4[C@@H](O)C[C@]3(C)[C@]2(C(=O)CO)O1 (stereo not given in full) [Budesonide] | 95.2 | 102 | 91.2 | 96.5 | 90.9 | 83.5 | 95.6 | 96.4 |
| O=S(=O)(O)Oc1ccc(C(c2ccc(OS(=O)(=O)O)cc2)c2ccccn2)cc1 [Sodium Picosulfate] | 107 | 109 | 108 | 116 | 110 | 111 | 112 | 116 |
| C=CC[C@@H]1/C=C(\C)C[C@H](C)C[C@H](OC)[C@H]2O[C@@](O)(C(=O)C(=O)N3CCCC[C@H]3C(=O)O[C@H](/C(C)=C/[C@@H]3CC[C@@H](O)[C@H](OC)C3)[C@H](C)[C@@H](O)CC1=O)[C@H](C)C[C@@H]2OC | 102 | 105 | 102 | 101 | 109 | 106 | 106 | 105 |
| CN1CCC(OC(c2ccccc2)c2ccccc2)CC1 [Diphenylpyraline HCl] | 102 | 96.9 | 99.3 | 110 | 96.9 | 103 | 102 | 100 |
| COC(c1ccccc1)(c1ccccc1)[C@H](Oc1nc(C)cc(C)n1)C(=O)O [Ambrisentan] | 105 | 97.3 | 109 | 105 | 95.1 | 94 | 102 | 99.8 |
| CCN(CC)CCOC(=O)C(c1ccccc1)c1ccccc1 [Adiphenine HCl] | 99.1 | 94.2 | 102 | 108 | 101 | 97.4 | 101 | 110 |
| CCN(CC)CCNC(=O)c1c(C)[nH]c(/C=C2\C(=O)Nc3ccc(F)cc32)c1C [Sunitinib Malate] | 106 | 109 | 107 | 115 | 105 | 119 | 114 | 111 |
| CCCC(=O)O[C@]1(C(=O)COC(C)=O)CC[C@H]2[C@@H]3C[C@H](F)C4=CC(=O)C=C[C@]4(C)[C@@]3(F)[C@@H](O)C[C@@]21C [Difluprednate] | 83.3 | 93.3 | 92.2 | 102 | 90.8 | 89 | 94.4 | 102 |
| C[C@@H](Oc1cc(-c2cnn(C3CCNCC3)c2)cnc1N)c1c(Cl)ccc(F)c1Cl [Crizotinib] | 94.3 | 92.1 | 99.2 | 70.3 | 98.8 | 98.6 | 87.4 | 52 |
| CC[C@@]1(O)C(=O)OCc2c1cc1n(c2=O)Cc2cc3c(CN(C)C)c(O)ccc3nc2-1 [Topotecan HCl] | 58.6 | 37.4 | 19.8 | 9.1 | 52.3 | 30.9 | 15.1 | 6.41 |
| CC1=NN(c2ccccc2)C(=O)C1 [Edaravone] | 101 | 97.7 | 95.2 | 108 | 95.7 | 95.9 | 98.9 | 103 |
| Cc1cc2c(cc1S(N)(=O)=O)S(=O)(=O)CCC2 [Meticrane] | 101 | 101 | 105 | 103 | 102 | 104 | 102 | 112 |
| CC(=O)[C@H]1CC[C@H]2[C@@H]3CCC4=CC(=O)CC[C@]4(C)[C@H]3CC[C@]12C [Progesterone] | 109 | 105 | 103 | 116 | 111 | 111 | 111 | 116 |
| CCC1=C(C)CN(C(=O)NCCc2ccc(S(=O)(=O)NC(=O)N[C@H]3CC[C@H](C)CC3)cc2)C1=O [Glimepiride] | 93.1 | 96.3 | 95.2 | 106 | 88.9 | 77.4 | 94.7 | 105 |
| Cc1cc(N)c2ccccc2[n+]1CCCCCCCCCC[n+]1c(C)cc(N)c2ccccc21 [Dequalinium chloride] | 101 | 104 | 101 | 112 | 93.3 | 107 | 97.3 | 101 |
| Fc1ccc(C(c2ccc(F)cc2)N2CCN(C/C=C/c3ccccc3)CC2)cc1 [Flunarizine 2HCl] | 93.6 | 100 | 98.7 | 117 | 107 | 99.7 | 109 | 114 |

| SMILES | relative cell viability [1] | relative cell viability [2] | relative cell viability [3] | relative cell viability [4] | relative cell viability [5] | relative cell viability [6] | relative cell viability [7] | relative cell viability [8] |
| --- | --- | --- | --- | --- | --- | --- | --- | --- |
| CC[C@H](C)C(=O)O[C@H]1C[C@H](O)C=C2C=C[C@H](C)[C@H](CC[C@@H](O)C[C@@H](O)CC(=O)O)[C@H]21 [Pravastatin sodium] | 99.1 | 94.4 | 84.7 | 19.8 | 96.8 | 95.9 | 70.7 | 6.81 |
| C[N+](C)(C)CC(O)CC(=O)[O-] (racemic) [DL-Carnitine hydrochloride] | 100 | 95.2 | 97.2 | 107 | 104 | 102 | 103 | 91.5 |
| CS(=O)(=O)CCNCc1ccc(-c2ccc3ncnc(Nc4ccc(OCc5cccc(F)c5)c(Cl)c4)c3c2)o1 [Lapatinib] | 101 | 97.4 | 99.7 | 104 | 93.2 | 96.8 | 94 | 102 |
| COc1cc2ncnc(Nc3ccc(F)c(Cl)c3)c2cc1OCCCN1CCOCC1 [Gefitinib] | 106 | 114 | 122 | 100 | 101 | 112 | 99.4 | 100 |
| OC[C@@H](O)[C@@H](O)[C@H](O)[C@@H](O)CO [Sorbitol] | 93 | 101 | 98 | 101 | 100 | 106 | 97.9 | 97.5 |
| CC#CCn1c(N2CCC[C@@H](N)C2)nc2c1c(=O)n(Cc1nc(C)c3ccccc3n1)c(=O)n2C [Linagliptin] | 96.7 | 103 | 104 | 105 | 106 | 105 | 107 | 106 |
| CC[C@]1(O)C[C@H]2CN(CCc3c([nH]c4ccccc34)[C@@](C(=O)OC)(c3cc4c(cc3OC)N(C=O)[C@H]3[C@@](O)(C(=O)OC)[C@H](OC(C)=O)[C@]5(CC)C=CCN6CC[C@]43[C@@H]65)C2)C1 [Vincristine] | 38.3 | 40.4 | 44.4 | 42 | 32.5 | 29.1 | 32.3 | 41.1 |
| CC(C)(C)c1ccc(C(O)CCCN2CCC(C(O)(c3ccccc3)c3ccccc3)CC2)cc1 (stereo not given) [Terfenadine] | 89 | 102 | 94.4 | 79.4 | 97.4 | 91.5 | 76.7 | 79.7 |
| Cc1ccc(C(=O)c2cc(O)c(O)c([N+](=O)[O-])c2)cc1 [Tolcapone] | 101 | 100 | 103 | 116 | 98.4 | 102 | 103 | 113 |
| O=P(O)(O)C(O)(Cc1cccnc1)P(=O)(O)O [Risedronic acid] | 94 | 101 | 96.4 | 71.4 | 99 | 108 | 105 | 107 |
| NS(=O)(=O)c1cc2c(cc1Cl)NC(C(Cl)Cl)NS2(=O)=O (stereo not given) [Trichlormethiazide] | 109 | 109 | 118 | 119 | 107 | 115 | 112 | 114 |
| CNC[C@@H](O)c1ccc(O)c(O)c1 [L-Adrenaline] | 102 | 99.7 | 100 | 99.2 | 100 | 101 | 95.7 | 95.4 |
| CN1CCN(CCCN2c3ccccc3Sc3ccc(C(F)(F)F)cc32)CC1 [Trifluoperazine 2HCl] | 102 | 103 | 105 | 114 | 107 | 106 | 103 | 112 |
| CN1CCCCC1CCN1c2ccccc2Sc2ccc([S+](C)[O-])cc21 (stereo not given) [Mesoridazine Besylate] | 108 | 106 | 105 | 113 | 97 | 102 | 117 | 115 |
| C#CCC(Cc1cnc2nc(N)nc(N)c2n1)c1ccc(C(=O)N[C@@H](CCC(=O)O)C(=O)O)cc1 (stereo not given in full) [Pralatrexate] | 38.6 | 43 | 37.3 | 38.9 | 44.3 | 42.7 | 46.2 | 41.8 |
| CC(=O)/N=c1/sc(S(N)(=O)=O)nn1C [Methazolamide] | 100 | 109 | 108 | 109 | 110 | 105 | 99.7 | 108 |
| Cc1[nH]c(=O)c(C#N)cc1-c1ccncc1 [Milrinone] | 102 | 106 | 105 | 111 | 99.8 | 108 | 99.1 | 113 |
| O=C1CCc2cc(OCCCCc3nnnn3C3CCCCC3)ccc2N1 [Cilostazol] | 107 | 107 | 111 | 107 | 105 | 108 | 106 | 109 |
| COCCCOc1cc(C[C@@H](C[C@H](N)[C@@H](O)C[C@H](C(=O)NCC(C)(C)C(N)=O)C(C)C)C(C)C)ccc1OC [Aliskiren hemifumarate] | 94.1 | 97.2 | 92.3 | 107 | 95.9 | 102 | 101 | 107 |
| CCCNC(C)C(=O)Nc1c(C)csc1C(=O)OC (stereo not given) [Articaine HCl] | 105 | 103 | 57.4 | 105 | 103 | 101 | 103 | 107 |
